Consider two molecules from PubChem BioAssay AID2125 (NMMLSC, 2009).

In the assay the test system is YE4008. The experiment in a line: growth inhibition of S. cerevisiae strain panel, profiling panel, 26S proteasome disassembly project, secondary panel, OD600 (AID 2125). To be noted: growth OD600, 6-8 h, at 100 µM, hits give low values.

Values without a mark were called inactive.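 Rule for the calls: active = combined score above 50, rising as EC50 falls below 10 µM and growth at top dose drops; inactive = the rest.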 Peptide text beside a SMILES is read from it. * marks the point of attachment. Cbz = O=C(OCc1ccccc1)*

In the case of `CC(=O)N1C(=O)C(=C2C=C(C)OC(C)=C2)c2ccccc21`, the percent response (growth) was 56.6%. With `CC(C)C[C@@H](C=O)NC(=O)[C@H](CC(C)C)NC(=O)[C@H](CC(C)C)NC(=O)OCc1ccccc1` (Cbz-Leu-Leu-Leu-aldehyde), the percent response (growth) was 88.2%.
